# Values without a mark were called inactive. Calls of active or inactive are those of the source. Rule as the data show it, unless noted: active = inhibition above about 33%; inactive = the rest.
# What was measured:
# [1] = StAR promoter reporter inhibitors, counter-screen for LRH-1 inverse agonist project, cell-based, luminescence, high throughput (AID 651611; in the data active = inhibition above about 28%); details: StAR promoter luciferase reporter counterscreen, at 3.6 µM, stronger effect = higher value
# [2] = target: Nuclear receptor subfamily 5 group A member 2 (Homo sapiens) (UniProt O00482); assay: NR5A2 activity suppression in reporter cells – cell-based, luminescence, confirmation (AID 651613; in the data active = inhibition above about 42%;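 also: HEK293T cells co-transfected with LRH-1 and StAR promoter luciferase reporter; 0% = vehicle wells and 100% = parental cells lacking receptor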); details: cell-based LRH-1 luciferase reporter, inverse agonism; at 3.6 µM; stronger effect = higher value
# Sequence of Nuclear receptor subfamily 5 group A member 2 (Homo sapiens) (O00482 whole entry, looked up): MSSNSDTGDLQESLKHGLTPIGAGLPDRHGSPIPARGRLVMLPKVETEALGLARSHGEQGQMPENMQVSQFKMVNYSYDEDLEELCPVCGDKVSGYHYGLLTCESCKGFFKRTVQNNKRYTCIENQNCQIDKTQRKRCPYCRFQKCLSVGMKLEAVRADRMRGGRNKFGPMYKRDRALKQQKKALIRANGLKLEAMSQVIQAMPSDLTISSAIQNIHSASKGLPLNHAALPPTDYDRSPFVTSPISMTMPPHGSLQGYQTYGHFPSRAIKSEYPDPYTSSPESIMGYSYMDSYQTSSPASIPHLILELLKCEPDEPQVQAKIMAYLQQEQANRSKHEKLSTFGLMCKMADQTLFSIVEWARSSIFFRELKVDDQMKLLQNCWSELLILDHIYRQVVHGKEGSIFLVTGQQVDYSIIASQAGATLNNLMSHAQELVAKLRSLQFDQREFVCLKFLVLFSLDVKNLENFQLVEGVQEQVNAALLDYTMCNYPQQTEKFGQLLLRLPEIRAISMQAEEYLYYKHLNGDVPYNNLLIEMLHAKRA
# [3] = target: Steroidogenic factor 1 (Homo sapiens) (UniProt Q13285); assay: inverse agonism at SF1 nuclear receptor – cell-based, luminescence, high throughput, counter-screen for LRH-1 inverse agonist project (AID 651614; in the data active = inhibition above about 44%;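 also: cells cotransfected with StAR promoter reporter and SF1 expression vector; 0% = vehicle on cells with receptor and 100% = vehicle on cells lacking receptor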); details: cell-based SF1 luciferase reporter, at 3.6 µM, stronger effect = higher value
# Sequence of Steroidogenic factor 1 (Homo sapiens) (Q13285 whole entry, looked up, the tested form may be a part): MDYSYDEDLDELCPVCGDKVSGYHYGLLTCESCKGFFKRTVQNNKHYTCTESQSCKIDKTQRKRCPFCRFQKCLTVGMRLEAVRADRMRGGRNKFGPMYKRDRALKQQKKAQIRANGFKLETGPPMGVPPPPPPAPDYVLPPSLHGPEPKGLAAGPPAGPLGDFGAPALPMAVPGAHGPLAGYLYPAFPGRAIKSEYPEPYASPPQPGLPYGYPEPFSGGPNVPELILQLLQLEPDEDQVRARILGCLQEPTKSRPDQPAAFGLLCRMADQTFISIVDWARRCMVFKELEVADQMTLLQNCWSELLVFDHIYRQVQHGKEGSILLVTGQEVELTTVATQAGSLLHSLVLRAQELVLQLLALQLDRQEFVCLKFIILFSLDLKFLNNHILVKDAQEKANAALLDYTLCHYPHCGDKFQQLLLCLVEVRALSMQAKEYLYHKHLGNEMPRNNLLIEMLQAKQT
# [4] = compounds suppressing VP16-driven luciferase signal – cell-based, luminescence, high throughput, counter-screen for LRH-1 inverse agonist project (AID 651615); details: Gal4-VP16 luciferase reporter cells, at 3.6 µM, stronger effect = higher value
SMILES,inhibition [1],inhibition [2],inhibition [3],inhibition [4]
CCOc1ccc(S(=O)(=O)NCc2ccncc2)cc1,25.8%,61.1% (active),59.4% (active),51.8% (active)
CN(C)c1ccc(CN(C(=O)C2COc3ccccc3O2)C2CCS(=O)(=O)C2)cc1 (stereo not given),3.73%,35.1%,39.1%,1.92%
Cc1nn(C)c(C)c1CN(Cc1nc(CCC(C)C)no1)C(C)C,20.7%,59.6% (active),54.2% (active),52.8% (active)
O=C(Nc1ccc(Oc2ccccc2)cc1)c1csc([C@H]2C[C@H](O)[C@@H](CO)O2)n1,27.6%,56.6% (active),61.1% (active),54.4% (active)
COc1ccc(NC(=O)CSc2ncnc3[nH]ncc23)cc1,7.25%,60.5% (active),54.4% (active),-6.96%
COc1ccc(C2=Nn3c(nnc3-c3ccccc3F)SC2)cc1OC1CCOC1 (stereo not given),56.2% (active),75% (active),78.2% (active),-40.3%
CC(=O)c1ccc(NC(=O)C(C)O/N=C(\N)c2ccccc2)cc1 (stereo not given),10.5%,51.7% (active),41.8%,-7.19%
COC(=O)c1cc2occc2n1CC(=O)Nc1ccc(C)cc1C,13.8%,66.8% (active),51.6% (active),1.15%
O=C(CCl)N1CCN(C(=O)C2COc3ccccc3O2)CC1 (stereo not given),18.7%,57.3% (active),57.3% (active),-13.5%
CCN(CC)S(=O)(=O)c1cccc(NC(=O)CNc2cccc(S(=O)(=O)N3CCCC3)c2)c1,26.7%,64.4% (active),59.8% (active),49.5% (active)
Cc1ccc(S(=O)(=O)NCc2ccncc2)c(C)c1C,17.9%,56.9% (active),59.5% (active),53.4% (active)
CS(=O)(=O)c1ccc(-c2cc(NC=O)c3ncc(-c4ccc(F)cc4)n3c2)cc1,13.9%,56% (active),55% (active),1.21%
CCCc1cc(NCCOCCO)n2c(nc3ccccc32)c1C#N,4.93%,45.1% (active),36.6%,-14.6%
COc1ccc(CC(NC(C)=O)C(=O)NC2CCN(c3nnnn3-c3ccccc3)CC2)cc1 (stereo not given),10.5%,45.1% (active),43.8% (active),2.12%
COc1ccc(NC(=O)CN2C(=O)NC3(CCCC3)C2=O)cc1Cl,2.83%,54.6% (active),60.6% (active),-7.78%
C/C(=N\N=C(N)N)c1cc(Cl)ccc1Cl,26.9%,102% (active),30.1%,75.8% (active)
Cc1ccc(C)c(NC(=O)CSc2nnc(-c3n[nH]c4ccccc34)o2)c1,10.3%,58.9% (active),50.4% (active),5.08%
Clc1ccccc1-c1nnc2sc(-c3ccc(Br)o3)nn12,5.07%,43.5% (active),54.5% (active),-2.86%
CCn1cc(CN(C)S(=O)(=O)c2ccc3ccccc3c2)c(C)n1,-0.8%,50.9% (active),52.5% (active),40.2% (active)
CC(=O)Nc1ccc(C2=CC(=O)CC(C)(C)C2)cc1,15.2%,60.2% (active),55.8% (active),-10.9%
COc1ccc(Nc2nc(NCCN3CCOCC3)nc(Nc3ccc(OC)cc3)n2)cc1,-1.42%,42.9% (active),38.6%,0.52%
O=C(CCl)Nc1cccn2ncnc12,33.1% (active),49.3% (active),54.6% (active),-31.4%
Cc1ccc(NC(=O)CSc2sc3c(O)cc(=O)[nH]c3c2C#N)c(F)c1,7.65%,57.1% (active),41.9%,-9.48%
O=C(NCc1cccnc1)c1ccc([N+](=O)[O-])o1,16.3%,62.7% (active),63.4% (active),-3.23%
Cc1c(Cl)cccc1NC(=O)CNc1ccccc1F,-3.5%,58.7% (active),40.6%,-6.92%

# Reference: PubChem BioAssay
